{"source": "a collection of fitness landscapes (doi:10.1126/science.1257360)", "parents": {"B1": {"name": "PhoQ; a variant is named by its letters at X, in order, P23837 (parent)", "chain": "MKKLLRLFFPLSLRVRFLLATAAVVLVLSLAYGMVALIGYSVSFDKTTFRLLRGESNLFYTLAKWENNKLHVELPENIDKQSPTMTLIYDENGQLLWAQRDVPWLMKMIQPDWLKSNGFHEIEADVNDTSLLLSGDHSIQQQLQEVREDDDDAEMTHSVAVNVYPATSRMPKLTIVVVDTIPVELKSSYMVWSWFIYVLSANLLLVIPLLWVAAWWSLRPIEALAKEVRELEEHNRELLNPATTRELTSLVRNLNRLLKSERERYDKYRTTLTDLTHSLKTPLXXLQXXLRSLRSEKMSVSDAEPVMLEQISRISQQIGYYLHRASMRGGTLLSRELHPVAPLLDNLTSALNKVYQRKGVNISLDISPEISFVGEQNDFVEVMGNVLDNACKYCLEFVEISARQTDEHLYIVVEDDGPGIPLSKREVIFDRGQRVDTLRPGQGVGLAVAREITEQYEGKIVAGESMLGGARMEVIFGRQHSAPKDE"}}, "note": "In all, about 140,000 sequences were measured (“enrichment ratio after two sorts for PhoP signalling”: median about 0, highest 2% from about 11 on). Only a selection was taken, and the highest values are over-represented in it overall.", "data": [{"variants_of": "B1", "assay": "enrichment ratio after two sorts for PhoP signalling (ratio (wild type AVST 3.29)); higher = more functional", "settings": "with PhoP (E. coli)", "values": [{"variant": "EVAW", "enrichment ratio": "≤ 0.25"}, {"variant": "DHDV", "enrichment ratio": "≤ 0.25"}, {"variant": "YAYW", "enrichment ratio": "≤ 0.25"}, {"variant": "ANRY", "enrichment ratio": "≤ 0.25"}, {"variant": "RTRT", "enrichment ratio": "≤ 0.25"}, {"variant": "WPGL", "enrichment ratio": "≤ 0.25"}, {"variant": "ASMN", "enrichment ratio": 19.6}, {"variant": "ASNL", "enrichment ratio": 4.93}, {"variant": "ASMG", "enrichment ratio": 17.6}, {"variant": "KSVG", "enrichment ratio": "≤ 0.25"}, {"variant": "ASQN", "enrichment ratio": "≤ 0.25"}, {"variant": "AHAF", "enrichment ratio": "≤ 0.25"}, {"variant": "KSAF", "enrichment ratio": "≤ 0.25"}, {"variant": "ASMD", "enrichment ratio": "≤ 0.25"}, {"variant": "ASVC", "enrichment ratio": 5.25}, {"variant": "ASMW", "enrichment ratio": 5.78}, {"variant": "ASVG", "enrichment ratio": 14.7}, {"variant": "ASAF", "enrichment ratio": 15.1}, {"variant": "VSHV", "enrichment ratio": "≤ 0.25"}, {"variant": "ELII", "enrichment ratio": "≤ 0.25"}, {"variant": "DHGN", "enrichment ratio": "≤ 0.25"}, {"variant": "NHFI", "enrichment ratio": "≤ 0.25"}, {"variant": "QTFL", "enrichment ratio": 1.72}, {"variant": "YDLL", "enrichment ratio": "≤ 0.25"}, {"variant": "QRFQ", "enrichment ratio": "≤ 0.25"}, {"variant": "EHKV", "enrichment ratio": "≤ 0.25"}, {"variant": "LCMI", "enrichment ratio": "≤ 0.25"}, {"variant": "IHER", "enrichment ratio": "≤ 0.25"}, {"variant": "LAPE", "enrichment ratio": "≤ 0.25"}, {"variant": "VIMD", "enrichment ratio": "≤ 0.25"}, {"variant": "ASVI", "enrichment ratio": 5.75}, {"variant": "ASSI", "enrichment ratio": 15.8}, {"variant": "ASMK", "enrichment ratio": 17}, {"variant": "KSMK", "enrichment ratio": "≤ 0.25"}, {"variant": "ASRK", "enrichment ratio": "≤ 0.25"}, {"variant": "ASVP", "enrichment ratio": "≤ 0.25"}, {"variant": "AITG", "enrichment ratio": 11.5}, {"variant": "ASVM", "enrichment ratio": 12.1}, {"variant": "VRSI", "enrichment ratio": "≤ 0.25"}, {"variant": "ASMA", "enrichment ratio": 2.9}, {"variant": "VHTG", "enrichment ratio": "≤ 0.25"}, {"variant": "AMTG", "enrichment ratio": 2.78}, {"variant": "YVIL", "enrichment ratio": "≤ 0.25"}, {"variant": "LYCG", "enrichment ratio": "≤ 0.25"}, {"variant": "RRIS", "enrichment ratio": "≤ 0.25"}, {"variant": "NHAY", "enrichment ratio": "≤ 0.25"}, {"variant": "QIHN", "enrichment ratio": "≤ 0.25"}, {"variant": "YWDR", "enrichment ratio": "≤ 0.25"}, {"variant": "YHEQ", "enrichment ratio": "≤ 0.25"}, {"variant": "IKMW", "enrichment ratio": "≤ 0.25"}, {"variant": "ASMI", "enrichment ratio": 13.5}, {"variant": "ASMS", "enrichment ratio": 5.31}, {"variant": "ASWG", "enrichment ratio": "≤ 0.25"}, {"variant": "ASTG", "enrichment ratio": 14.7}, {"variant": "ASVE", "enrichment ratio": 21.7}, {"variant": "ASIG", "enrichment ratio": 12}, {"variant": "ASHE", "enrichment ratio": "≤ 0.25"}, {"variant": "KSVE", "enrichment ratio": "≤ 0.25"}, {"variant": "ASMV", "enrichment ratio": 7.76}, {"variant": "ASEG", "enrichment ratio": "≤ 0.25"}, {"variant": "PNRW", "enrichment ratio": "≤ 0.25"}, {"variant": "LAVR", "enrichment ratio": "≤ 0.25"}, {"variant": "IMSG", "enrichment ratio": "≤ 0.25"}, {"variant": "RHEW", "enrichment ratio": "≤ 0.25"}, {"variant": "QSKD", "enrichment ratio": "≤ 0.25"}, {"variant": "VADS", "enrichment ratio": "≤ 0.25"}, {"variant": "DWYQ", "enrichment ratio": "≤ 0.25"}, {"variant": "YRSW", "enrichment ratio": "≤ 0.25"}, {"variant": "MCAS", "enrichment ratio": 14}, {"variant": "MMAS", "enrichment ratio": 15.4}, {"variant": "MAAS", "enrichment ratio": 1.31}, {"variant": "TMAS", "enrichment ratio": 15}, {"variant": "MFAS", "enrichment ratio": "≤ 0.25"}, {"variant": "DMAS", "enrichment ratio": "≤ 0.25"}, {"variant": "ICAS", "enrichment ratio": "≤ 0.25"}, {"variant": "KMAS", "enrichment ratio": "≤ 0.25"}, {"variant": "YTAS", "enrichment ratio": "≤ 0.25"}, {"variant": "VCAS", "enrichment ratio": "≤ 0.25"}, {"variant": "MKAS", "enrichment ratio": "≤ 0.25"}, {"variant": "MTAS", "enrichment ratio": 12}, {"variant": "NQNV", "enrichment ratio": "≤ 0.25"}, {"variant": "NTIL", "enrichment ratio": "≤ 0.25"}, {"variant": "MCAI", "enrichment ratio": 8.95}, {"variant": "GQFV", "enrichment ratio": "≤ 0.25"}, {"variant": "PTRG", "enrichment ratio": "≤ 0.25"}, {"variant": "IQLY", "enrichment ratio": "≤ 0.25"}, {"variant": "QVYW", "enrichment ratio": "≤ 0.25"}, {"variant": "GCPS", "enrichment ratio": "≤ 0.25"}, {"variant": "RGMN", "enrichment ratio": "≤ 0.25"}, {"variant": "FSMN", "enrichment ratio": 1.56}, {"variant": "NHMN", "enrichment ratio": "≤ 0.25"}, {"variant": "SHMN", "enrichment ratio": "≤ 0.25"}, {"variant": "KSMN", "enrichment ratio": "≤ 0.25"}, {"variant": "THMN", "enrichment ratio": 12.7}, {"variant": "TSMN", "enrichment ratio": 12.3}, {"variant": "TGMN", "enrichment ratio": 34.8}, {"variant": "GGMN", "enrichment ratio": "≤ 0.25"}, {"variant": "RHML", "enrichment ratio": "≤ 0.25"}, {"variant": "RVMN", "enrichment ratio": "≤ 0.25"}, {"variant": "GNFW", "enrichment ratio": "≤ 0.25"}, {"variant": "LDMA", "enrichment ratio": "≤ 0.25"}, {"variant": "ESWV", "enrichment ratio": "≤ 0.25"}, {"variant": "KCLD", "enrichment ratio": "≤ 0.25"}, {"variant": "RANI", "enrichment ratio": "≤ 0.25"}, {"variant": "GSCV", "enrichment ratio": 16.6}, {"variant": "GSCI", "enrichment ratio": 10.8}, {"variant": "GSIV", "enrichment ratio": 8.6}, {"variant": "GSWV", "enrichment ratio": "≤ 0.25"}, {"variant": "GSCL", "enrichment ratio": 21.5}, {"variant": "GSMV", "enrichment ratio": 17.2}, {"variant": "GSMW", "enrichment ratio": "≤ 0.25"}, {"variant": "GSCA", "enrichment ratio": 0.424}, {"variant": "GSCS", "enrichment ratio": 5.76}, {"variant": "FTHE", "enrichment ratio": "≤ 0.25"}, {"variant": "HIYR", "enrichment ratio": "≤ 0.25"}, {"variant": "AWLF", "enrichment ratio": "≤ 0.25"}, {"variant": "YRSQ", "enrichment ratio": "≤ 0.25"}, {"variant": "HSMH", "enrichment ratio": "≤ 0.25"}, {"variant": "HSWV", "enrichment ratio": "≤ 0.25"}, {"variant": "HSMW", "enrichment ratio": "≤ 0.25"}, {"variant": "HSMG", "enrichment ratio": 1.29}, {"variant": "HSMV", "enrichment ratio": 17}, {"variant": "HSMI", "enrichment ratio": 17.4}, {"variant": "WYLH", "enrichment ratio": "≤ 0.25"}, {"variant": "TLFF", "enrichment ratio": "≤ 0.25"}, {"variant": "AINV", "enrichment ratio": "≤ 0.25"}, {"variant": "SNRK", "enrichment ratio": "≤ 0.25"}, {"variant": "QKYP", "enrichment ratio": "≤ 0.25"}, {"variant": "IVDD", "enrichment ratio": "≤ 0.25"}, {"variant": "VLPC", "enrichment ratio": "≤ 0.25"}, {"variant": "HDDH", "enrichment ratio": "≤ 0.25"}, {"variant": "WDDD", "enrichment ratio": "≤ 0.25"}, {"variant": "TLSC", "enrichment ratio": 8.65}, {"variant": "STSC", "enrichment ratio": 11.6}, {"variant": "CMSC", "enrichment ratio": 39.5}, {"variant": "SRSC", "enrichment ratio": "≤ 0.25"}, {"variant": "MMSC", "enrichment ratio": "≤ 0.25"}, {"variant": "SDSC", "enrichment ratio": 2.35}, {"variant": "KQSC", "enrichment ratio": "≤ 0.25"}, {"variant": "SQSC", "enrichment ratio": 11.7}, {"variant": "YTSC", "enrichment ratio": "≤ 0.25"}, {"variant": "FVKG", "enrichment ratio": "≤ 0.25"}, {"variant": "PVCQ", "enrichment ratio": "≤ 0.25"}, {"variant": "MPMY", "enrichment ratio": "≤ 0.25"}, {"variant": "HPTD", "enrichment ratio": "≤ 0.25"}, {"variant": "MFHP", "enrichment ratio": "≤ 0.25"}, {"variant": "IYSH", "enrichment ratio": "≤ 0.25"}, {"variant": "RGAT", "enrichment ratio": "≤ 0.25"}, {"variant": "RGNY", "enrichment ratio": "≤ 0.25"}, {"variant": "TGAH", "enrichment ratio": 9.14}, {"variant": "AKAH", "enrichment ratio": 4.55}, {"variant": "GGAT", "enrichment ratio": "≤ 0.25"}, {"variant": "GGNT", "enrichment ratio": "≤ 0.25"}, {"variant": "TGNT", "enrichment ratio": 15.8}, {"variant": "RGNT", "enrichment ratio": "≤ 0.25"}, {"variant": "GGNY", "enrichment ratio": "≤ 0.25"}, {"variant": "TGNY", "enrichment ratio": 16.9}, {"variant": "AGAH", "enrichment ratio": 11.2}, {"variant": "TGAT", "enrichment ratio": 18.1}, {"variant": "IMPT", "enrichment ratio": "≤ 0.25"}, {"variant": "STPE", "enrichment ratio": "≤ 0.25"}, {"variant": "SDDK", "enrichment ratio": "≤ 0.25"}, {"variant": "DTVG", "enrichment ratio": "≤ 0.25"}, {"variant": "MNVA", "enrichment ratio": "≤ 0.25"}, {"variant": "LNLH", "enrichment ratio": "≤ 0.25"}, {"variant": "MLMR", "enrichment ratio": "≤ 0.25"}, {"variant": "AGAT", "enrichment ratio": 11.3}, {"variant": "CQNY", "enrichment ratio": 12.1}, {"variant": "AGDT", "enrichment ratio": "≤ 0.25"}, {"variant": "AGKR", "enrichment ratio": "≤ 0.25"}, {"variant": "CQWS", "enrichment ratio": "≤ 0.25"}, {"variant": "CQVY", "enrichment ratio": 5.8}, {"variant": "IKGI", "enrichment ratio": "≤ 0.25"}, {"variant": "DLMM", "enrichment ratio": "≤ 0.25"}, {"variant": "RFVW", "enrichment ratio": "≤ 0.25"}, {"variant": "QQLG", "enrichment ratio": 2.01}, {"variant": "YTCV", "enrichment ratio": "≤ 0.25"}, {"variant": "ITCS", "enrichment ratio": "≤ 0.25"}, {"variant": "ITCV", "enrichment ratio": "≤ 0.25"}, {"variant": "LTCG", "enrichment ratio": "≤ 0.25"}, {"variant": "TTCV", "enrichment ratio": 17.3}, {"variant": "YTCT", "enrichment ratio": "≤ 0.25"}, {"variant": "TTCT", "enrichment ratio": 12.8}, {"variant": "YTCG", "enrichment ratio": "≤ 0.25"}, {"variant": "TTCS", "enrichment ratio": 18.7}, {"variant": "ITCT", "enrichment ratio": "≤ 0.25"}, {"variant": "TTCG", "enrichment ratio": 30.3}, {"variant": "YTCS", "enrichment ratio": "≤ 0.25"}, {"variant": "ATPS", "enrichment ratio": "≤ 0.25"}, {"variant": "KDFS", "enrichment ratio": "≤ 0.25"}, {"variant": "PMMQ", "enrichment ratio": "≤ 0.25"}, {"variant": "YYTW", "enrichment ratio": "≤ 0.25"}, {"variant": "RVTP", "enrichment ratio": "≤ 0.25"}, {"variant": "FDKV", "enrichment ratio": "≤ 0.25"}, {"variant": "TTCE", "enrichment ratio": 8.85}, {"variant": "TTCI", "enrichment ratio": 15.8}, {"variant": "TTCK", "enrichment ratio": 5.62}]}]}
